Hits are enriched below; roughly 22% of the tested compounds scored in any of these assays.
Pf growth 96h = P. falciparum growth inhibition at 96 hour, primary screen for plastid delayed-death inhibitors. Potency, µM (titrated, usually from 28.7 µM), most hits filed as inhibitors. 6.9% of 320,000 active. P. falciparum luciferase reporter growth, 96 h
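Two-generation exposure (96 h) targets delayed-death phenotype. Reporter parasites carrying integrated firefly luciferase, in red cells at 2% hematocrit and 0.05% parasitemia final, kept at 37 C, 5% CO2; luminescence loss indicates inhibition.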
Cycloheximide cs = counter-screen hit for Shiga toxin inhibitors, cycloheximide | 12% of 300,000 active | max response, % | cell reporter, cycloheximide protein synthesis inhibition counterscreen; in the data active = max response mostly above about 13%, no sharp cut-off; inactive = mostly below about 14%; note: read at 38.3 µM for the half of the compounds with a filed dose
Pf growth 48h = P. falciparum growth inhibition at 48 hours (one generation); P. falciparum luciferase growth in erythrocytes, 48 h; Potency, µM (doses to about 28.7 µM), actives largely listed as inhibitors; 5.9% of 310,000 active; AID 504832
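A one-generation exposure of luciferase-tagged malaria parasites in RPMI 1640/Albumax erythrocyte culture, 37 C and 5% CO2. Inhibition is inferred from decreased luminescence after adding detection reagent.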
LmPK inhibitor = LmPK (Leishmania mexicana) enzyme inhibition. Q27686. Potency, µM (doses to about 57.5 µM), most hits filed as inhibitors. AID 1721. purified LmPK, Kinase-Glo ATP luminescence, 1 h. 0.37% of 290,000 active
Target sequence (Q27686 whole entry, looked up): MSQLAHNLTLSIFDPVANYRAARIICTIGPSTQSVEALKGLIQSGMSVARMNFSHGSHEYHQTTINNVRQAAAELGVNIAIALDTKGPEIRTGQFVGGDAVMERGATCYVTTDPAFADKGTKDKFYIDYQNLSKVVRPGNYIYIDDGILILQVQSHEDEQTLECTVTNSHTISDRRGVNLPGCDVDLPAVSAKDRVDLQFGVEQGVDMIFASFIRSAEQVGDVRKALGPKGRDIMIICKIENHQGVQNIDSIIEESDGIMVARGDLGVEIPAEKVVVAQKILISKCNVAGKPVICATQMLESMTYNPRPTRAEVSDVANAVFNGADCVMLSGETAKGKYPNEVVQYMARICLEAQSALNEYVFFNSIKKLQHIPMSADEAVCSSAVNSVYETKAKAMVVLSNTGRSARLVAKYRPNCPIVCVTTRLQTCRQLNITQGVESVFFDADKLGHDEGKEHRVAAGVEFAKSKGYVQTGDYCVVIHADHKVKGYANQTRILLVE
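qHTS format; LmPK 0.1 nM; substrates PEP 0.5 mM and ADP 0.1 mM. One-hour room-temperature incubation, then coupled luciferase luminescence; 0.5 nM enzyme wells mark activation.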
Shiga inhibitor = Shiga toxin inhibition; Vero cells, Shiga toxin protein synthesis inhibition reporter; inhibition, % at 38.7 µM; 9.2% of 290,000 active; AID 2315; in the data active = inhibition mostly above about 28%, no sharp cut-off; inactive = mostly below about 43%
Numbers stand for hits; 0 = inactive; ? = inconclusive; - = no result given; [ ] = remark or other dose. Unless noted, calls come from the whole dose curve; as a rule, active = well fitted inhibition curve with a large enough effect; inconclusive = small, poorly fitted or top-dose-only effect, or another doubt; inactive = no such curve, though single readings can be large or run the other way.

SMILES	Pf growth 96h	Cycloheximide cs	Pf growth 48h	LmPK inhibitor	Shiga inhibitor
COc1cccc(O)c1CN1CCC(n2nccc2NC(=O)c2ccc3c(c2)OCO3)CC1	0	0	12µM	0	0
CC(O)c1cccc2cc(C(O)CNC(C)(C)C)oc12 (configuration not stated)	-	0	-	-	0
CCCN(C(=O)CSCc1ccccc1C)c1c(N)n(Cc2ccccc2)c(=O)[nH]c1=O	0	-	?	-	-
CC1CCN(CCc2nc3cc(NC(=O)COc4ccc(Cl)cc4)ccc3n2C)CC1	3.29µM	0	?	0	0
Cc1cccc2cc(CN(CCCN(C)C)C(=S)NCCc3ccccc3)c(=O)[nH]c12	0	0	?	0	0
COc1ccccc1NC(=O)CSc1nc(N)cc(N)n1	0	0	0	0	0
COc1cc2c(cc1OC)CN(C(=O)/C=C/c1cccs1)CC2	?	0	?	0	0
O=S(=O)(c1ccccc1)N1N=C(c2ccc(O)cc2)CC1c1ccco1 (configuration not stated)	?	0	0	0	0
COc1cc(CCC(=O)Nc2ccc(Br)c(C(F)(F)F)c2)cc(OC)c1OC	?	0	?	0	0
N#Cc1cnc(NN)nc1	?	0	10µM	0	0
CCOC(=O)c1[nH]c2ccccc2c1NC(=O)NC(C)C	0	0	0	0	0
CC1(C)C2CCC(C2)C1(C)NC(=O)CNCC1CCCCC1 (configuration not stated)	0	0	0	0	0
O=C(CSc1ccc(Cl)cc1)Nc1ccc(N2CCN(C(=O)c3ccc(Cl)cc3)CC2)cc1	?	0	0	0	0
Cc1ccc(NC(=O)NNC(=O)c2cccs2)cc1	0	16.7	0	0	37.9
Cc1csc(NC(=O)CCCC(=O)c2ccccc2)n1	?	22.0	0	0	50.0
CCOC(=O)c1cc(C(=O)OCC)c2ccccn2c1=O	0[5.75 µM]	0	0	0	0
CNC(=S)N1N=C(c2ccc(C)cc2)CC1c1ccc(Cl)cc1 (configuration not stated)	8.28µM	0	-	0	0
Cc1ccc(Cl)cc1NC(=O)Nc1c(C)n(C)n(-c2ccccc2)c1=O	0	0	0	0	0
CCOC(=O)CSc1nc2sc3c(c2c(=O)n1C1CCCCC1)CCN(C)C3	?	0	1.47µM	0	0
Cc1cc(C)nc(OC(=O)c2ccc(Cl)cc2Cl)n1	0	17	0	0	0
Cc1[nH]c(-c2ccc(F)cc2)cc1C(=O)N1CCN(c2ccccc2F)CC1	3.7µM	0	0	0	0
Cc1[nH]c2ccc(F)cc2c(=O)c1SC(F)(F)C(F)F	0	0	13µM	0	0
O=C(CSc1nnnn1C1CCCCC1)NCc1ccco1	?	0	0	0	0
N#C/C(=C(/O)c1ccc(Cl)c([N+](=O)[O-])c1)c1nc2ccccc2[nH]1	0	0	0	0	0
Cc1ccc(/C=N/NC(=O)c2cccs2)o1	0	40.5	0	0	161.7
SMILES	Pf growth 96h	Cycloheximide cs	Pf growth 48h	LmPK inhibitor	Shiga inhibitor
c1ccc(C[n+]2cccc(-c3ccccc3)c2)cc1	0.66µM	0	2.1µM	0	0
CC1CCN(S(=O)(=O)c2ccc3c4c2CC(=O)N4CC(C)S3)CC1 (configuration not stated)	0	0	8.3µM	0	0
CN(c1ccc(OCC(=O)OCC(=O)NCc2ccco2)cc1)S(=O)(=O)c1ccc2ccccc2c1	0	0	0	0	0
O=C(N/N=C/c1sc(N2CCOCC2)nc1-c1ccccc1)c1ccccc1Cl	?	0	10µM	0	0
CCCCc1nc(SCC(=O)N2CCOCC2)c2c(=O)n(C)c(=O)n(C)c2n1	0	0	0	0	0
CC(=O)Nc1ccc(/C=C/c2nc3ccccc3[nH]c2=O)cc1	0	0	0	0	0
Cc1ccc(NC(=O)c2ccc(Cl)c(N3C(=O)C=CC3=O)c2)cc1	0	56.9	0	0	81.0
COc1ccc(C(CNC(=O)c2ccco2)N2CCCC2)cc1 (configuration not stated)	0	-	0	-	-
O=C1NCCCc2nonc21	0	0	0	0	0
CCc1ccc(C(=O)COC(=O)C2CCN(c3ccc(C(F)(F)F)cn3)CC2)cc1	0	-	0	-	-
CCC(C(=O)O/N=C(\N)c1cccc(C)c1)c1ccccc1 (configuration not stated)	0	24	-	0	0
COc1ccc(C(=O)Nn2c(SCC(=O)c3ccccc3)nc3ccccc3c2=O)cc1	0	38.4	0	0	0
CN(C(=O)C1CCCO1)c1nnc(-c2cnccn2)s1 (configuration not stated)	3.3µM	0	0	0	0
Nc1cc(C(Cl)=C(Cl)Cl)c(S(N)(=O)=O)cc1S(N)(=O)=O	0	-	0	-	-
